By AC50 is commonly meant the midpoint of the concentration-response curve, whichever way the signal moves.

Values joined by “and” are separate entries in the source; they are usually repeats but may differ in a detail not shown here. Equal values may be shown once. The source holds several records for some structures; these can differ, active in one and inactive in another. Active and inactive are the calls of the source. How the source made its calls: active means hit-call score of the fitted dose curve at least 0.9, where 1 is the maximum; inactive means score below 0.9.

Read-out in test [1]: Thrombomodulin, THBD (gene 7056)
Kind of test: BSK_CASM3C_Thrombomodulin: BioMAP Diversity Plus: CASM3C Assay for Thrombomodulin Biomarker Activity (AID 2283051).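 Further: thrombomodulin protein level measured by ELISA 24 h after dosing.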 The conditions noted are these: primary human coronary artery smooth muscle cells; actives raise or lower the signal.

Read-out in test [2]: Tissue Factor, F3 (gene 2152)
Description: BSK_CASM3C_TissueFactor: BioMAP Diversity Plus: CASM3C Assay for Tissue Factor Biomarker Activity (AID 2283052).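 Further: cell surface tissue factor protein level read by ELISA.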 The conditions noted are these: primary human coronary artery smooth muscle cells; actives raise or lower the signal.

Read-out in test [3]: Interferon-gamma inducible Protein 10 (IP10), CXCL10 (gene 3627)
Description: BSK_hDFCGF_IP10: BioMAP Diversity Plus: hDFCGF Assay for Interferon-gamma inducible Protein 10 (IP10) Biomarker Activity (AID 2283053). Particulars: primary human foreskin fibroblasts; actives raise or lower the signal. The procedure, abridged: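 ELISA read-out of IP-10 (CXCL10) from primary human skin fibroblasts, 24 h after compound addition. Gain or loss of signal versus DMSO baseline, bidirectional curve fitting.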

Read-out in test [4]: Urokinase-type plasminogen activator receptor (uPAR), PLAUR (gene 5329)
Kind of test: BSK_CASM3C_uPAR: BioMAP Diversity Plus: CASM3C Assay for Urokinase-type plasminogen activator receptor (uPAR) Biomarker Activity (AID 2283054).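 Further: cell-surface uPAR protein level quantified by ELISA.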 Particulars: primary human coronary artery smooth muscle cells; actives raise or lower the signal.

Read-out in test [5]: Vascular cell adhesion molecule 1 (VCAM1), VCAM1 (gene 7412)
Description: BSK_CASM3C_VCAM1: BioMAP Diversity Plus: CASM3C Assay for Vascular cell adhesion molecule 1 (VCAM1) Biomarker Activity (AID 2283055).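 Further: VCAM-1 protein level quantified by ELISA on the cells.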 The conditions noted are these: primary human coronary artery smooth muscle cells; actives raise or lower the signal.

Read-out in test [6]: Collagen III, COL3A1 (gene 1281)
Description: BSK_hDFCGF_CollagenIII: BioMAP Diversity Plus: hDFCGF Assay for Collagen III Biomarker Activity (AID 2283056). The conditions noted are these: primary human foreskin fibroblasts; actives raise or lower the signal. The procedure, abridged:
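Response relative to DMSO, fitted in both directions, reflects ELISA-measured collagen III in human primary skin fibroblasts 24 h after compound addition.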

Read-out in test [7]: Epidermal growth factor receptor (EGFR), EGFR (gene 1956)
Description: BSK_hDFCGF_EGFR: BioMAP Diversity Plus: hDFCGF Assay for Epidermal growth factor receptor (EGFR) Biomarker Activity (AID 2283057). The conditions noted are these: primary human foreskin fibroblasts; actives raise or lower the signal. The procedure, abridged:
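ELISA readout of EGFR on human dermal fibroblasts (primary foreskin cells), 24 h post-dosing; bidirectional curve fit vs DMSO baseline, gain or loss of signal scored.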

Read-out in test [8]: Interleukin-8 (IL8), CXCL8 (gene 3576)
Kind of test: BSK_hDFCGF_IL8: BioMAP Diversity Plus: hDFCGF Assay for Interleukin-8 (IL8) Biomarker Activity (AID 2283058). The conditions noted are these: primary human foreskin fibroblasts; actives raise or lower the signal. The procedure, abridged:
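Fibroblast monolayers (human foreskin, hDFCGF) received test chemical for 24 h before ELISA detection of IL-8; either increases or decreases relative to DMSO count as activity.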

Test [9] is described as follows: BSK_hDFCGF_Proliferation: Cell Proliferation Assessment in the BioMAP Diversity Plus: hDFCGF Assay (AID 2283059).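 Further: curves fitted for both rise and fall of signal versus DMSO baseline.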 The conditions noted are these: primary human foreskin fibroblasts. The procedure, abridged:
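This proliferation readout used SRB total-protein staining of human foreskin fibroblasts […], normalized to DMSO with bidirectional curve fitting.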

Read-out in test [10]: Macrophage colony-stimulating factor (MCSF), CSF1 (gene 1435)
Description: BSK_hDFCGF_MCSF: BioMAP Diversity Plus: hDFCGF Assay for Macrophage colony-stimulating factor (MCSF) Biomarker Activity (AID 2283060). The conditions noted are these: primary human foreskin fibroblasts; actives raise or lower the signal. The procedure, abridged: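 fibroblasts (human foreskin, primary), 24 h post-dose; M-CSF by ELISA; bidirectional fit, DMSO = baseline.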

Turning to `O=C(F)C1(F)C(F)(F)C(F)(F)C(F)(F)C(F)(F)C1(F)F`, the result in test [1], in test [2], in [3], in [4], in test [5] and in test [6] was inactive. The outcome in test [7], in test [8], in test [9] and in test [10] was inactive.
On to `O=C=Nc1cccc2c(N=C=O)cccc12`, for which the outcome in test [1], in [2], in test [3], in test [4], in test [5] and in [6] was inactive. Also, the result in test [7], in test [8], in [9] and in [10] was inactive.
As to `O=C(O)C(F)(F)OC(F)(F)C(F)(F)OC(F)(F)C(F)(F)OC(F)(F)F`, the result in test [1], in [2], in [3], in test [4], in [5] and in test [6] was inactive. The result in test [7], in test [8], in test [9] and in test [10] was inactive.
On to `O=C(O)CCC(F)(F)C(F)(F)C(F)(F)F`, for which the outcome in test [1], in [2], in test [3], in test [4], in test [5] and in [6] was inactive. For the same compound, the result in test [7], in test [8], in test [9] and in test [10] was inactive.
With `CC1=CC2C3C=CC(C3)C2C1C` (stereo not given), the outcome in test [1], in test [2], in [3], in [4], in [5] and in test [6] was inactive. Moreover, the outcome in test [7], in test [8] and in test [10] was inactive. The AC50 in [9] was 28.2 µM (active).
As to `C=CC(=O)OCCC(F)(F)C(F)(F)C(F)(F)C(F)(F)F`, the result in [1], in test [2], in test [4], in test [6], in test [8] and in test [9] was inactive. Also, the half-maximal activity concentration (AC50) was 30 µM (active) and 21.3 µM (active) in [3]; 30 µM (active) in test [5]; 21.9 µM (active) in [6]; 7.58 µM (active) in test [9]; 21 µM (active) and 15 µM (active) in test [10].
As for `OCC(O)CC(F)(F)C(F)(F)C(F)(F)C(F)(F)F` (stereo not given), the result in test [1], in [2], in test [3], in [4], in [5] and in test [6] was inactive. Besides, the outcome in [7], in [8], in test [9] and in test [10] was inactive.
As to `O=C(O)CCC(F)(F)C(F)(F)C(F)(F)C(F)(F)C(F)(F)C(F)(F)C(F)(F)F`, the outcome in test [1], in test [2], in test [3], in test [4], in test [5] and in test [6] was inactive. Also, the result in test [7], in test [8], in test [9] and in test [10] was inactive.
For the compound `C=CC(=O)OCC(F)(F)C(F)(F)C(F)(F)C(F)(F)C(F)(F)C(F)(F)C(F)(F)C(F)F`, the outcome in test [1], in test [2], in [3], in [4], in test [5] and in test [6] was inactive. For the same compound, in test [8], the outcome was inactive. In addition, the AC50 was 28.8 µM (active) in test [3]; 11 µM (active) in [5]; 18.4 µM (active) and 11.6 µM (active) in test [9]; 28.8 µM (active) and 30 µM (active) in [10].
Regarding `CC(C)CCCC(C)CCO` (stereo not given), the outcome in test [1], in test [3], in [6], in test [7], in test [8] and in test [10] was inactive. In addition, the AC50 is 29.9 µM (active) in test [2], 31.3 µM (active) in test [4], 31.9 µM (active) in test [5] and 32.8 µM (active) in test [9].
For `CNS(=O)(=O)C(F)(F)C(F)(F)C(F)(F)C(F)(F)C(F)(F)C(F)(F)C(F)(F)C(F)(F)F`, the result in test [1], in test [2], in [3], in test [4], in [6] and in test [8] was inactive. Besides, the result in test [9] and in test [10] was inactive. In addition, the AC50 is 1.99 µM (active) in test [3]; 8.2 µM (active) and 1.69 µM (active) in test [5].
With `C[Si](Cl)(Cl)CCC(F)(F)C(F)(F)C(F)(F)C(F)(F)C(F)(F)C(F)(F)F`, the outcome in [1], in [2], in [3], in test [4], in test [5] and in test [6] was inactive. Moreover, the result in test [8] and in test [10] was inactive. In addition, the AC50 in test [3] was 2.48 µM (active); in [6], 0.332 µM (active); in [9], 115 nM (active) and 2.85 µM (active); in test [10], 605 nM (active).
`Cc1cc(O)c(C(C)(C)C)cc1C(C)(C)C`: the half-maximal activity concentration (AC50) in [1] is 12 µM (active); in test [2], 3.61 µM (active); in [3], 6.51 µM (active); in [4], 8.38 µM (active); in test [5], 4.81 µM (active); in [6], 1.92 µM (active). The values for the AC50 in [9] and in [10] were 1.78 µM (active) and 5420 nM (active), respectively. The result in test [7] and in test [8] was inactive.
`CCN(CC)c1ccc2c(c1)Oc1cc(N(CC)CC)ccc1C21OC(=O)c2ccccc21`: the outcome in [1], in test [2], in test [3], in test [4], in test [7] and in test [8] was inactive. In addition, the result in test [10] was inactive. Also, the values for the half-maximal activity concentration (AC50) in [5], in [6] and in [9] were 1.98 µM (active), 10 µM (active) and 10.5 µM (active), respectively.
With `O=S(=O)(OCC(F)(F)F)C(F)(F)C(F)(F)C(F)(F)C(F)(F)F`, the result in test [1], in test [2], in test [4], in [5], in [6] and in test [8] was inactive. Besides, the result in test [9] and in [10] was inactive. In addition, the AC50 is 30 µM (active) in test [2]; 15.9 µM (active) and 16.4 µM (active) in [3]; 13.2 µM (active) in test [5].
Take `NC(=O)C(F)(F)C(F)(F)C(F)(F)C(F)(F)C(F)(F)C(F)(F)C(F)(F)F`: the outcome in test [1], in test [2], in [3], in [4], in test [5] and in [6] was inactive. Moreover, the outcome in test [7], in test [8], in test [9] and in [10] was inactive.

These data come from PubChem BioAssay (EPA / NIEHS).
